Source: PubChem BioAssay (NCI)
“And” between values parts separate entries of the source, which are not always exact repeats. Identical values can stand only once. About 83,000 compounds went through this panel and 20% of them were active in at least one assay; those are over-represented in the sample as a whole.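 The endpoint reported here, percent growth, reads 100 for growth as untreated, 0 for no net growth and -100 for all cells dead.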 The source made the active and inactive calls. The calls were made as follows: active = growth percent below 10; inactive = the rest.

Legend:
Experiment in all cases: NCI-60 one-dose screen, 48 h (100 = growth as untreated, 0 = no growth, -100 = all killed)
Settings in all cases: 10 µM unless noted
NCI-H23 lung = test system: NCI-H23 lung
NCI-H226 lung = test system: NCI-H226 lung
NCI-H322M lung = test system: NCI-H322M lung
HOP-62 NSCLC = test system: HOP-62 NSCLC
NCI-H460 lung = test system: NCI-H460 lung
HOP-92 NSCLC = test system: HOP-92 NSCLC
NCI-H522 lung = test system: NCI-H522 lung
A549/ATCC NSCLC = test system: A549/ATCC NSCLC
786-0 renal = test system: 786-0 renal
COLO 205 colon = test system: COLO 205 colon

Structure (SMILES) | growth (NCI-H23 lung) | growth (NCI-H226 lung) | growth (NCI-H322M lung) | growth (HOP-62 NSCLC) | growth (NCI-H460 lung) | growth (HOP-92 NSCLC) | growth (NCI-H522 lung) | growth (A549/ATCC NSCLC) | growth (786-0 renal) | growth (COLO 205 colon)
C[C@]12CC[C@H]3[C@@H](CC=C4c5nc(N)sc5CC[C@@]43C)[C@@H]1CC[C@@H]2O | 98.4% (inactive) | 97.1% (inactive) | 108% (inactive) | 100% (inactive) | 96% (inactive) | 105% (inactive) | 89.7% (inactive) | 94.5% (inactive) | 100% (inactive) | 113% (inactive)
Cc1ccccc1-n1c(/C=C\c2ccccn2)nc2ccccc2c1=O | 55.5% (inactive) | 97.8% (inactive) | 44.9% (inactive) | 107% (inactive) | 68% (inactive) | 41.2% (inactive) | 54.8% (inactive) | 80.4% (inactive) | -1.31% (active) | 94.2% (inactive)
CCC1(NC(=O)c2cc(F)c(F)c(F)c2F)C(=O)NC(=O)N(C(C)C)C1=O (stereo not given) | 47% (inactive) | 139% (inactive) | 90.2% (inactive) | 101% (inactive) | 99.7% (inactive) | 79.9% (inactive) | -5.62% (active) | 75.9% (inactive) | 101% (inactive) | 141% (inactive)
CCN1C(=O)NC(=O)C(C)(N2C(=O)c3c(F)c(F)c(F)c(F)c3C2=O)C1=O (stereo not given) | 32.3% (inactive) | 105% (inactive) | 96.7% (inactive) | 101% (inactive) | 22.8% (inactive) | -42.6% (active) | -76.6% (active) | 43.1% (inactive) | 37.4% (inactive) | -51.4% (active)
CC[CH2][Sn]([Cl])([Cl])[CH2]CC.Oc1ccccc1C=NCCN=Cc1ccccc1O | 56.4% (inactive) and 34.2% (inactive) | 11% (inactive) and 17.4% (inactive) | 105% (inactive) and 92.4% (inactive) | 103% (inactive) and 83.8% (inactive) | 110% (inactive) and 90.5% (inactive) | 40% (inactive) and 29.2% (inactive) | -87.6% (active) and -83.2% (active) | 103% (inactive) and 92.3% (inactive) | 65.2% (inactive) and 59.1% (inactive) | 50.6% (inactive) and -12.1% (active)
CC[C@H](C)[C@H](NC(=O)CN(C)C)C(=O)N(C)[C@H](C[C@@H](OC(C)=O)c1nc(C(=O)NC23C4C5C2C2C3C4C52C(=O)OC)cs1)C(C)C (stereo not given in full) | 21.3% (inactive) | 31.7% (inactive) | 42.2% (inactive) | 19.4% (inactive) | 3.35% (active) | 66.1% (inactive) | 24.1% (inactive) | 21.3% (inactive) | 31.3% (inactive) | -7.69% (active)
COc1cc(C2C3=C(CCCC3=O)N(CCO)c3cc4c(cc32)CCC4)cc(OC)c1OC (stereo not given) | 80.8% (inactive) | 103% (inactive) | 75.1% (inactive) | 92.6% (inactive) | 36.4% (inactive) | 76% (inactive) | 62.7% (inactive) | 58.9% (inactive) | 84.6% (inactive) | 74% (inactive)
O=C/C=C/c1ccco1 | 101% (inactive) | 107% (inactive) | 111% (inactive) | 94.7% (inactive) | 111% (inactive) | 94.3% (inactive) | 92% (inactive) | 85.6% (inactive) | 100% (inactive) | 115% (inactive)
CCC1CCC(=O)O1 (stereo not given) | 110% (inactive) and 111% (inactive) | 97.4% (inactive) and 110% (inactive) | 102% (inactive) and 104% (inactive) | 96.9% (inactive) and 115% (inactive) | 103% (inactive) and 110% (inactive) | 123% (inactive) | 85.1% (inactive) and 105% (inactive) | 112% (inactive) and 105% (inactive) | 98.1% (inactive) and 107% (inactive) | 104% (inactive) and 125% (inactive)
COc1cc2c(c(OC)c1OC)-c1ccc(O)cc1[C@@H](NC(C)=O)CC2 | 37.7% (inactive) and 13.8% (inactive) | 5.36% (active) and 46.3% (inactive) | 42.7% (inactive) and 1.84% (active) | 37.8% (inactive) and 21.6% (inactive) | 5.66% (active) and 0.839% (active) | 16.7% (inactive) | 17% (inactive) and -32.6% (active) | 14.9% (inactive) | 29.2% (inactive) and 32.5% (inactive) | -32.6% (active) and -83.8% (active)
COC1C(O)CC(OC2CC(Oc3cc4cc5c(c(O)c4c(O)c3C)C(=O)[C@@H](OC3CC(OC4CC(OC6CC(C)(O)C(OC(C)=O)C(C)O6)C(O)C(C)O4)C(O)C(C)O3)[C@H]([C@H](OC)C(=O)[C@@H](O)[C@@H](C)O)C5)OC(C)C2OC(C)=O)OC1C (stereo not given in full) | -44.1% (active) | -10.6% (active) | -2.53% (active) | -11.7% (active) | -25.7% (active) | -19.7% (active) | -50.6% (active) | -64.2% (active) | 1.26% (active) | -57.6% (active)
CO[C@H]1[C@H](O[C@@H]2C[C@@H]3C/C=C/C(=O)O[C@@H](CO)C[C@H](O)[C@@H]4C[C@H](C)[C@H](C/C=C\C=C\[C@H](C)C[C@H](C2)O3)O4)O[C@@H](C)[C@H](O)[C@H]1O | 22.5% (inactive) | 37.9% (inactive) | 89.5% (inactive) | 65.8% (inactive) | 54.5% (inactive) | 95.2% (inactive) | 27.2% (inactive) | 47% (inactive) | 78.7% (inactive) | 37.6% (inactive)
C[C@]12CCc3sc(Nc4ccc(F)cc4F)nc3C1=CC[C@@H]1[C@@H]2CC[C@]2(C)C(=O)CC[C@@H]12 | 66.2% (inactive) | 84.2% (inactive) | 84.5% (inactive) | 87.1% (inactive) | 60.9% (inactive) | 77.1% (inactive) | 42.6% (inactive) | 61.7% (inactive) | -27.7% (active) | 54.3% (inactive)
N#CC(N)c1ccccc1 (stereo not given) | 109% (inactive) | 100% (inactive) | 113% (inactive) | 114% (inactive) | 102% (inactive) | 113% (inactive) | 109% (inactive) | 109% (inactive) | 105% (inactive) | 116% (inactive)
CC(C)c1cccc(C(C)C)c1O | 97% (inactive) and 103% (inactive) | 107% (inactive) and 103% (inactive) | 99.6% (inactive) and 93% (inactive) | 111% (inactive) and 110% (inactive) | 117% (inactive) and 101% (inactive) | 100% (inactive) | 98% (inactive) | 93.1% (inactive) and 75.5% (inactive) | 108% (inactive) | 116% (inactive) and 111% (inactive)
CC[C@@H](C)C(=O)O[C@H]1[C@H](O)[C@H]2[C@@H](CN3C[C@@H](C)CC[C@H]3[C@@]2(C)O)[C@@H]2C[C@]34O[C@]5(O)[C@@H](OC(=O)[C@@](C)(O)CC)CC[C@@]3(C)[C@@H]5[C@@H](OC(C)=O)[C@@H](OC(C)=O)[C@H]4[C@@]21O | 99.1% (inactive) | 81.2% (inactive) | 106% (inactive) | 82.8% (inactive) | 111% (inactive) | 90% (inactive) | 100% (inactive) | 70.5% (inactive) | 101% (inactive) | 92.1% (inactive)
COc1cc(C=C2C(=O)NC(=O)NC2=O)ccc1O | 98.1% (inactive) | 96.1% (inactive) | 117% (inactive) | 100% (inactive) | 108% (inactive) | 113% (inactive) | 96.9% (inactive) | 102% (inactive) | 99.7% (inactive) | 109% (inactive)
CC[C@H](C)[C@H](NC(=O)[C@H]1CCCCN1C)C(=O)N(C)[C@H](C[C@@H](OC(C)=O)c1nc(C(=O)N[C@@H](Cc2ccccc2)C[C@H](C)C(=O)O)cs1)C(C)C | 25.9% (inactive) | 11.6% (inactive) | 51.5% (inactive) | 12.2% (inactive) | 11% (inactive) | 14.8% (inactive) | -47.1% (active) | 10.2% (inactive) | 15.6% (inactive) | -80.3% (active)
Cc1ccc(N2CCN(CCC#N)CC2)cc1 | 100% (inactive) | 92.1% (inactive) | 75.2% (inactive) | 93.6% (inactive) | 97.7% (inactive) | 98.4% (inactive) | 84.6% (inactive) | 88.5% (inactive) | 100% (inactive) | 93.7% (inactive)
COc1cc(-c2ccc(N)c(OC)c2)ccc1N | 101% (inactive) | 110% (inactive) | 84.4% (inactive) | 95.5% (inactive) | 114% (inactive) | 110% (inactive) | 131% (inactive) | 108% (inactive) | 106% (inactive) | 120% (inactive)
CC[C@H](C)[C@H](NC(=O)[C@H]1CCCCN1C)C(=O)N(C)[C@H](C[C@@H](OC(C)=O)c1cccc(C(=O)N[C@@H](Cc2ccccc2)C[C@H](C)C(=O)OC)n1)C(C)C | 22.4% (inactive) | 23.3% (inactive) | 40.3% (inactive) | 3.61% (active) | 7.06% (active) | -0.87% (active) | -11.6% (active) | 10.5% (inactive) | 14.5% (inactive) | -71.6% (active)
O=c1[nH]c(=O)[nH]c(=O)[nH]1 | 97.9% (inactive) | 122% (inactive) | 104% (inactive) | 85.2% (inactive) | 111% (inactive) | 113% (inactive) | 95.5% (inactive) | 108% (inactive) | 96.9% (inactive) | 115% (inactive)
COc1cc(/C=C\[N+](=O)[O-])ccc1OCc1ccccc1 | 34.6% (inactive) | 105% (inactive) | 94.5% (inactive) | 30.7% (inactive) | 62.4% (inactive) | 66.3% (inactive) | 73.5% (inactive) | 64.7% (inactive) | -17.4% (active) | 32.7% (inactive)
